Bioassay records deposited in PubChem by National Center for Advancing Translational Sciences (NCATS).
POLK inh = qHTS for Inhibitors of Polymerase Kappa; hit rate 0.53% among 400,000; DNA polymerase kappa (Homo sapiens), Q9UBT6; purified Pol kappa, fluorescent DNA synthesis assay, 10 min; Potency, µM (doses to about 107 µM), for inactives: at the top dose activity, negative = inhibition, hits mostly inhibitors; note: potency is the fitted concentration of half-maximal effect; % is set by controls: 0 for no effect and ±100 for the full control effect
Target sequence (Q9UBT6 whole entry, looked up): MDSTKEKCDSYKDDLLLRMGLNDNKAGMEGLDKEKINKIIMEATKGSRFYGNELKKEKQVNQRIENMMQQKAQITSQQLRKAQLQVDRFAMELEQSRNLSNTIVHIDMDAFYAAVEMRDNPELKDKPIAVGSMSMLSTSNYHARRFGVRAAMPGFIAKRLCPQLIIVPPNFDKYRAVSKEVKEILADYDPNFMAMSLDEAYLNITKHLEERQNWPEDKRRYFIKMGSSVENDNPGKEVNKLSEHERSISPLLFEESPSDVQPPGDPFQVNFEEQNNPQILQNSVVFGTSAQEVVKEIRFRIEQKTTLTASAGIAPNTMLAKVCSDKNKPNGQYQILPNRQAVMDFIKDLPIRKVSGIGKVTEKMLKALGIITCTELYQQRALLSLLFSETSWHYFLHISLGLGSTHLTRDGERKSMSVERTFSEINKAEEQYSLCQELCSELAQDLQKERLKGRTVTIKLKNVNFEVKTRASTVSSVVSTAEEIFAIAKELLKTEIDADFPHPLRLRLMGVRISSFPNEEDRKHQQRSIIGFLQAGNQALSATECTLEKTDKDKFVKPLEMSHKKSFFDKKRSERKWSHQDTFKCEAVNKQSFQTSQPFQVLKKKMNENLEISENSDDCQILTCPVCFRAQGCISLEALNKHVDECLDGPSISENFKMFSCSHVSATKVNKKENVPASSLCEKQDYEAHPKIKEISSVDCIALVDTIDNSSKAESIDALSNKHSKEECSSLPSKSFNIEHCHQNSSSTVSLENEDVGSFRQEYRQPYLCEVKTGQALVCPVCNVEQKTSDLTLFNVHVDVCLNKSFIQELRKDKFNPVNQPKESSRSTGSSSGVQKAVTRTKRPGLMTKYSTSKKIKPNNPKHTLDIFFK
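Fluorescent qHTS in 1536-well format: enzyme (10 nM) and compound sat 15 min at room temperature before 50 nM substrate (final) was added. Signal taken at 0 and 10 min; no-enzyme buffer wells were negative controls.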
Pol eta inh = qHTS for Inhibitors of Polymerase Eta. recombinant Pol eta, fluorescent DNA replication assay. AID 588591, 2011. hit rate 1.2% among 390,000. Potency, µM (series often up to 114 µM), without a hit: at the highest dose activity change, negative = inhibition, usual class: inhibitors. DNA polymerase eta (Homo sapiens), Q9Y253; note: potency is the fitted concentration of half-maximal effect; % is set by controls: 0 for no effect and ±100 for the full control effect
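Pol eta (10 nM) was preincubated with compounds for 15 min at room temperature, after which fluorescent replication substrate (50 nM final) was added to start the reaction. Fluorescence was read kinetically at 0 and 10 min.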
PI5P4K alpha inh = qHTS for Inhibitors of phosphatidylinositol 5-phosphate 4-kinase (PI5P4K); PI5P4Kalpha enzyme, ADP-Glo luminescence, 60 min; stronger effect = lower value; max response, %; hit rate 1.2% among 330,000; AID 652105, 2013; active = max response of -50% or lower; inconclusive = between -30% and -50%; inactive = -30% or higher; note: value at the top dose of about 77 µM; % is set by controls: 0 for no effect and ±100 for the full control effect
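Quantitative HTS of the MLSMR library against PI5P4Kalpha with substrate. ATP added last at 5 microM final; room temperature, 60 minutes. Remaining ATP depleted, ADP converted and read as luminescence.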
WRN helicase inh = qHTS for Inhibitors of WRN Helicase. WRN helicase unwinding, fluorescent forked duplex, kinetic. Potency, µM (series often up to 114 µM), for inactives: at the highest dose activity change, negative = inhibition, most hits filed as inhibitors. hit rate 0.46% among 360,000. AID 651768, 2012; note: potency is the fitted concentration of half-maximal effect; % is set by controls: 0 for no effect and ±100 for the full control effect; nearly all actives have a fitted effect of over 55% in size
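Enzyme (20 nM final) and test compound sit together 15 min at room temperature before substrate addition. Substrate is a single-forked duplex oligonucleotide (100 nM) labelled with fluorophore and quencher, with 2 mM ATP; helicase unwinding raises red fluorescence, read kinetically.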
Pol beta inh = qHTS Assay for Inhibitors of DNA Polymerase Beta; Pol beta primer extension/strand displacement, fluorescence kinetic; P06746; hit rate 1.3% among 340,000; Potency, µM (titrated, usually from 114 µM), without a hit: at the top dose activity change, negative = inhibition, most hits filed as inhibitors; note: potency is the fitted concentration of half-maximal effect; % is set by controls: 0 for no effect and ±100 for the full control effect
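Pol beta (10 nM) was preincubated with compound for 15 min at room temperature. The reaction was then started with 50 nM substrate and read immediately and after a further 10 min at room temperature.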
POLI inh = qHTS for Inhibitors of Polymerase Iota | hit rate 1% among 390,000 | Potency, µM (series often up to 115 µM), for the others: at the highest dose activity, negative = inhibition, usual class: inhibitors | Pol iota fluorescent replication assay, 10 min | DNA polymerase iota (Homo sapiens), Q9UNA4; note: potency is the fitted concentration of half-maximal effect
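Pol iota at 10 nM preincubated 15 min with compounds at room temperature; reaction started with fluorescent substrate, 50 nM final. Fluorescence read kinetically at 0 and 10 min; buffer-only wells as negative control.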
Active calls of the source: *; ? = inconclusive; · = no result shown; [ ] = remark or other dose. Shown are actives, neighbours in structure and some others; about 2.8% of the full set was active somewhere. Unless noted, calls come from the whole dose curve; as a rule, active = well fitted curve in the direction sought with a large enough effect; inconclusive = small, poorly fitted or top-dose-only effect, or another doubt; inactive = no such curve, though single readings can be large; an effect the other way counts as inactive or inconclusive.

SMILES	POLK inh	Pol eta inh	PI5P4K alpha inh	WRN helicase inh	Pol beta inh	POLI inh
COc1ccc(C(=O)c2ccccc2)c(O)c1O	10µM*	·	·	·	·	·
O=C(N/N=C/c1ccc(Br)cc1)c1ccc(F)cc1	-5%	-11%	5	1%	-10%	-3%
CCOC(=O)c1cnc(-n2[nH]c(C)c(Cc3ccccc3)c2=O)[nH]c1=O	-3%	?	-9	-17%	3.2µM*	?
O=C1CC(c2ccc(Cl)cc2)c2c(O)cc(O)cc2O1 (centres undefined)	-23%	-18%	-6	-2%	18%	64%
COc1ccc(N2CCN(C(=O)CCc3c(C)nc4cc(-c5cccc(F)c5)nn4c3C)CC2)cc1	-2%	-15%	·	·	-22%	3%
COc1ccc(N2CC(NC(=O)CCc3ccccc3)CC2=O)cc1OC (centres undefined)	-6%[60.1 µM]	-25%	·	·	-20%	26%
CCOc1ccc(OCC)c(NC(=O)CCc2nc3cccnc3n2Cc2cccs2)c1	-11%	-4%	·	·	0%	24%
CC(=O)c1ccc(-c2cnc3c(NC=O)cc(-c4ccc(C(=O)NC5CC5)cc4)cn23)cc1	·	·	-68*	?	·	·
O=C(C[n+]1cccc2cc(Cl)ccc21)c1ccc2ccccc2c1	-5%	·	·	·	·	5%
O=C(Cc1ccc(Cl)cc1)NO	11%	·	·	·	·	25%
Cc1ccc2onc(CNC(=O)Nc3cc(F)ccc3F)c2c1	-3%	-29%	·	·	-26%	11%
O=C(C[N+]12CN3CN(CN(C3)C1)C2)c1ccc(I)cc1	-10%	·	·	·	·	-1%
Cc1cccc(NC(=O)CN(C)S(=O)(=O)c2ccc3c(c2)CCC(=O)N3)c1C	-23%	-8%	·	·	0%	4%
COc1cc(CNC(C)(C)CO)cc(Br)c1OCc1ccccc1	-7%	-9%	28	-4%	28%	63%
Cc1cccc(C(=O)NCc2ccco2)c1	-42%	?	-29	-2%[11.6 µM]	56µM*	?
CC(=O)Nc1cccc(NC(=O)Nc2cccc(Cl)c2C)c1	-23%	-9%	-2	-6%	45µM*	10%
O=C(O)c1ccc(COc2ccccc2/C=C2\NC(=O)N(Cc3ccc(F)cc3)C2=O)cc1	-21%	?	-6	-21%	?	?
O=C(O)CSc1c2c(nc3cc(C(=O)Nc4ccc(F)c(Cl)c4)ccc13)CCC2	?	?	·	·	?	50µM*
CC1(C)C(O)CC[C@]2(C)C1CC[C@@]1(C)C2C(=O)C=C2[C@@H]3C[C@@](C)(C(=O)O)CC[C@@]3(C)CCC21C (some centres undefined)	-6%[60.1 µM]	·	·	·	·	·
COCCN=c1scc(-c2cccs2)n1/N=C/c1ccc(O)c(O)c1O	?	?	?	-36%[57.1 µM]	4.5µM*	?
COc1ccc(C(=O)N/N=C/c2ccc(OC)c(CN3CCCc4ccccc43)c2)cc1	-20%	-3%	-6	4%	20µM*	44%
N#CC1=C2SCN(C3CCCCC3)CN2C(=O)CC1c1ccc(Br)cc1 (centres undefined)	-29%	?	·	·	?	20µM*
Cc1nn(CC(=O)NCCc2cccs2)c(=O)c2nn(-c3ccccc3)c(C)c12	-16%	-25%	-28	2%[11.6 µM]	?	35µM*
O=C(O)CCc1ccc(-c2ccc(Br)cc2)o1	?	-3%	·	?	28%	40µM*
CCOC(=O)c1cc2c(=O)n3ccccc3nc2n(Cc2ccco2)c1=NC(=O)c1ccc(OCC)cc1	-37%	-5%	·	·	20%	?
SMILES	POLK inh	Pol eta inh	PI5P4K alpha inh	WRN helicase inh	Pol beta inh	POLI inh
Cc1sc2ccccc2[n+]1CCC[n+]1c(C)sc2ccccc21	-19%	·	·	·	·	?
N[C@@H](Cc1cc(I)c(Oc2cc(I)c(O)c(I)c2)c(I)c1)C(=O)O	?	?	-62*	-26%	·	-13%
CCC(Sc1nc2ccsc2c(=O)n1Cc1ccc(C(=O)O)cc1)C(=O)Nc1ccc(C)c(Cl)c1 (centres undefined)	-30%	79µM*	-1	-18%	?	?
S=c1[nH]nc(-c2ccccn2)n1/N=C/c1ccc(-c2ccccc2Br)o1	5%	-6%	-25	-10%	50µM*	79µM*
Cc1oc2c(c1C(=O)c1ccc(Cl)cc1)C(=O)C(=O)c1ccccc1-2	-8%	-14%	1	-35%	32%	52%
Cc1cccc(C)c1-n1ncc(C(=O)N2CCN(c3ccccc3)CC2)c1C1CCN(C(=O)OC(C)(C)C)CC1	-8%	-18%	·	·	1%	2%
NC(=S)c1ccc[n+]([C@@H]2O[C@@H](COP(=O)([O-])OP(=O)(O)OC[C@H]3O[C@@H](n4cnc5c(N)ncnc54)[C@H](OP(=O)(O)O)[C@@H]3O)C(O)C2O)c1 (some centres undefined)	3%[60.1 µM]	·	·	·	·	·
COc1ccc(-c2cc(-c3cccs3)c(C#N)c(SCC(=O)NCc3ccco3)n2)cc1	-4%	10%	0	-15%	13µM*	8%
COc1cccc(CNC(=O)CCCN2C(=O)CSc3c2c(C)nn3-c2ccccc2)c1	0%	-18%	·	·	-9%	17%
CC(=O)c1ccc(OC(=O)c2nc(-c3ccccc3)oc2C)cc1	-15%	?	?	-23%	50µM*	?
Nc1nccnc1C(=O)OCC(=O)NCCc1ccc(S(N)(=O)=O)cc1	-21%	?	-19	-3%[11.6 µM]	·	22µM*
Nc1cc(C(=O)O)ccc1N1CCCCC1	79µM*	10µM*	-9	?	?	?
COC(=O)c1ccc(CS(=O)(=O)c2ccc(F)cc2)o1	?	22µM*	-26	-10%	35µM*	-76%
COc1cc(OC)c(OC)cc1/C=c1\[nH]c(=O)/c(=C/c2cc(OC)c(OC)cc2OC)[nH]c1=O	12%	·	·	·	·	11%
